Assay results: PubChem BioAssay (NCATS)
Inconclusive results are not listed. Unmarked numbers belong to inactive results. Activity calls are given as the source filed them. Calls follow the shape of the dose curve; as a rule, active = well fitted inhibition curve with a large enough effect; inconclusive = small, poorly fitted or top-dose-only effect; inactive = flat fitted curve, though single readings scatter.

Each compound was assayed against Phospholipid hydroperoxide glutathione peroxidase GPX4 (Homo sapiens) (UniProt P36969) (assay: Primary qHTS Assay for Inhibitors of Recombinant Selenoprotein Glutathione Peroxidase 4 (GPX4) (AID 1845192; also: nearly all actives have a fitted effect of over 65% in size)). Details: recombinant GPX4, GR-coupled NADPH fluorescence, 15 min; series mostly up to 50 µM; activity change, negative = inhibition: at the top concentration.
From the text: Assay Provider: Elias S.J. Arner MD PhD.
Department of Medical Biochemistry and Biophysics
Karolinska Institutet, Solna, Stockholm, Sweden
Selenoprotein glutathione peroxidases (GPX), like the ubiquitously expressed GPX1 and the ferroptosis modulator GPX4, enact their antioxidant activities by reducing hydroperoxides using glutathione. […] GPX1 and GPX4 inhibitors have thus shown promise as anti-cancer agents. Existing inhibitors are often promiscuous, or modulate GPX activity only indirectly, so novel direct inhibitors identified through screening against GPX1 and GPX4 could be valuable. Here, we developed optimized glutathione reductase (GR)-coupled GPX assays for the biochemical high-throughput screen (HTS) of almost 12,000 compounds with known mechanisms of action. Initial hits were triaged using a GR counter-screen, assessed for isoform specificity using a separate GPX2 assay, and were assessed for general selenocysteine-targeting activity using a thioredoxin reductase (TXNRD1) assay. With this suite of assays, we identified novel GPX1/GPX2- and GPX4-specific inhibitors and can here present a validated pipeline for future discovery research for selenoprotein-targeting agents.
SEQUENCE No. (e.g., 1, 2, 3, etc.); […] (e.g., Cells, Incubation, Reagent, etc.); VALUE; DESCRIPTION.
1; Reagent 1; 3 uL; 333.33 nM GPx4 enzyme or no enzyme control in 1536-well, black, solid Greiner assay plate.
2; Compound; 25 nL; Kalypsis pin tool (Wako USA) equipped with a 1536-well pin head.
3; Incubation; 30 min; room temperature.
4; Reagent 2; 1 uL; 500 nM GR, 5 mM GSH, 2.5 mM NADPH solution
5; Reagent 3; 1 uL; 2.5 mM CHP in 50% EtOH.
6; Detection; Fluorescence; ViewLux microplate reader, excitation 340 nm and emission 450 nm.
7; Incubation; 15 min; room temperature.
8; Detection; Fluorescence; ViewLux microplate reader, excitation 340 nm and emission 450 nm.
NOTES (numbers refer to Sequence numbers above)
1. 3 µL of 333.33 nM GPX4 and 0.016% BSA in assay buffer (50 mM Tris-HCl, 2 mM EDTA (pH 7.5), 150 mM NaCl) was added to columns 3-48 of 1536-well plates using a BioRAPTR Flying Reagent Dispenser (Let's Go Robotics (LGR), Carlsbad, CA). A no-enzyme control (0.01% BSA in TES assay buffer) was added to columns 1-2.
2. 25 nL, library and DMSO controls were added to each well with a pin tool (Kalypsys).
3. The assay plates were incubated for 30 minutes at room temperature.
4. 1 µL of master mix (500 nM glutathione reductase (GR), 5 mM reduced glutathione (GSH), 2.5 mM NADPH in assay buffer) was added.
5. 1 µL of cumene hydroperoxide (CHP) ([2.5 mM] in 50% EtOH) was then added within 5 minutes to initiate the reaction. Final concentrations were: 200 nM GPX4, 1 mM GSH, 0.5 mM CHP, 0.5 mM NADPH, 100 nM GR, 0.01% BSA.
6. Initial fluorescence readout (t=0) at 340/450 nm was measured using a ViewLux multimodal detector (PerkinElmer, Waltham, MA).
8. Endpoint fluorescence readout (t=15) at 340/450 nm was measured 15 min after room temperature incubation.
% is scaled to controls: 0 for no effect and ±100 for the full control effect; potency is read from the fitted curve at half-maximal effect.

Phospholipid hydroperoxide glutathione peroxidase GPX4 (Homo sapiens), sequence (P36969 whole entry, looked up): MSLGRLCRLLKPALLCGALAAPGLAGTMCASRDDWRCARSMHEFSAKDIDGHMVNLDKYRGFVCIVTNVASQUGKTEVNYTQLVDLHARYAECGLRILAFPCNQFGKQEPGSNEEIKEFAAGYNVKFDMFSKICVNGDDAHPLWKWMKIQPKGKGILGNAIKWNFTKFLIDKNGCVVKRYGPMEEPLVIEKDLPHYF

Compound | activity change, negative = inhibition [%] | outcome | Potency
COc1ccc2c(c1)c(CC(=O)O)c(C)n2C(=O)c1ccccc1 | -3.84 | – | –
N=S(=O)(O)Cc1noc2ccccc12 | – | inactive | –
Clc1nccc2c1ccc1ccccc12 | 0.885 | – | –
CN1Cc2sccc2C(c2ccc(O)c(O)c2)C1 (stereo not given) | -9.17 | – | –
CCCCCCCCCCCCCCCCCCOC[C@H](COP(=O)([O-])OCC[N+](C)(C)C)OC | -0.535 | – | –
Nn1nnc2ccccc21 | – | inactive | –
C=CCN1CCc2c(cc(O)c(O)c2Cl)C(c2ccccc2)C1 (stereo not given) | 2.07 | – | –
Oc1cc(O)c2c(c1)O[C@H](c1ccc(O)c(O)c1)[C@@H](O)C2 | – | inactive | –
O=C(c1ccc2c(c1)OCCO2)N1CCCCC1 | – | inactive | –
COc1ccc(CCn2nnnc2C2(c3ccc(C)cc3)CC2)cc1 | -17.8 | – | –
COc1cc([C@@H]2c3cc4c(cc3[C@H](O)C3COC(=O)[C@@H]32)OCO4)cc(OC)c1OC (stereo not given in full) | – | inactive | –
NCCCCN | -9.36 | – | –
c1ccc2nc(C3=NCCN3)ccc2c1 | -8.96 | – | –
Nc1nc2c(cnn2CCc2ccccc2)c2nc(-c3ccco3)nn12 | – | inactive | –
COc1cc(/C=C(\C#N)C(=O)Nc2nnc(C(F)(F)F)s2)ccc1OCc1ccc(C(F)(F)F)cc1C(F)(F)F | – | inactive | –
CN[C@H](CC(=O)O)C(=O)O | – | inactive | –
O=c1ccc2c(OCCCCc3ccccc3)c3ccoc3cc2o1 | – | inactive | –
O=C(O)c1ccccc1Nc1cccc(OCc2ccc3ccccc3n2)c1 | 1.69 | – | –
O=C(O)Cc1ccc(O)c(O)c1 | -15 | – | –
CCCCCCCCCCC(C)(C)C(=O)Nc1c(OC)cc(OC)cc1OC | – | inactive | –

Compound | activity change, negative = inhibition [%] | outcome | Potency
NC(=O)c1ccccc1 | – | inactive | –
Brc1c(Br)c(Br)c2[nH]cnc2c1Br | – | inactive | –
N[C@@H](CCC(=O)N[C@H](CSN=O)C(=O)NCC(=O)O)C(=O)O | -17.4 | – | –
C=C1C[C@@]23CC[C@H]4[C@@](C)(CCC[C@@]4(C)C(=O)OC4OC(CO)C(O)C(O)C4O)[C@@H]2CC[C@]1(OC1OC(CO)C(O)C(O)C1OC1OC(CO)C(O)C(O)C1O)C3 (stereo not given in full) | – | inactive | –
CC(C)(CO)Cc1cc(C(C)(C)C)c(O)c(C(C)(C)C)c1 | 0.884 | – | –
C=CCNc1ncnc2ccc(Br)cc12 | 0.607 | – | –
[Li+] | – | inactive | –
CC(=O)SC1CC2=CC(=O)CC[C@]2(C)C2CC[C@@]3(C)C(CC[C@@]34CCC(=O)O4)C12 (stereo not given in full) | -6.81 | – | –
NC/C=C\C(=O)O | -19.2 | – | –
CCCc1c(-c2ccc(O)cc2)nn(-c2ccc(O)cc2)c1-c1ccc(O)cc1 | -21.8 | – | –
OC[C@H]1O[C@H](n2cnc3c(N[C@H]4CCC[C@@H]4O)ncnc32)[C@H](O)[C@@H]1O | -10.7 | – | –
CC(C)Cn1c(=O)n(C)c(=O)c2[nH]cnc21 | 3.58 | – | –
Cc1ccc2c(c1)C(N1CCN(C)CC1)=Nc1cccnc1N2 | -3.26 | – | –
CC(=O)O[C@H]1CC2(C)[C@@H](C[C@@H](O)[C@H]3[C@@]4(C)CC[C@@H](O)[C@@H](C)[C@@H]4CC[C@@]32C)C1=C(CCC=C(C)C)C(=O)O (stereo not given in full) | – | inactive | –
CC1C(=O)N(C)C(=O)c2nc[nH]c21 (stereo not given) | -15.1 | – | –
Nc1ccc(N2C(=O)c3ccccc3C2=O)c(Cl)c1 | – | inactive | –
NC1(C(=O)O)CC1 | – | inactive | –
COc1cc(N)c(Cl)cc1C(=O)OCCN1CCCCC1 | – | inactive | –
Cn1c(=O)c2[nH]c(-c3ccc(S(=O)(=O)O)cc3)nc2n(C)c1=O | – | – | 11.2 µM (active)
Nc1ncnc2c1c(-c1ccc(Oc3ccccc3)cc1)cn2C1CCCC1 | 4.18 | – | –
